{"source": "PubChem BioAssay AID687020", "about": "(Broad Institute, 2013)", "note": "The campaign covered roughly 1,400 compounds. About 100 (7.1%) were called active. How the calls were made is not given here. Not all results are given here. Measured potencies and affinities stand elsewhere.", "data": [{"assay": "Vero cell toxicity, dose response, cytotoxicity control, plate reader, cherry-pick samples (AID 687020);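 further: compounds incubated with cells for three days before luminescence read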", "conditions": "Vero cells toxicity; series mostly up to 19.5 µM; activity change, negative = toxicity: at the top concentration", "values": [{"smiles": "O=C(CN1CCN(Cc2ccccc2)CC1)NNC(=O)c1ccccc1", "activity change, negative = toxicity": "5.73% (inactive)"}, {"smiles": "CCCNC(=O)C(Cc1ccc(I)cc1)NC(=O)c1ccc(C#N)cc1", "note": "(centres undefined)", "activity change, negative = toxicity": "-7.83% (inactive)"}, {"smiles": "Cc1ccnc(NC(=O)C(Cc2ccccc2)NC(=O)c2ccccc2)c1", "note": "(centres undefined)", "activity change, negative = toxicity": "-0.022% (inactive)"}, {"smiles": "Cc1cn([C@H]2C[C@H](O)[C@@H](CNCc3ccc4ncccc4c3)O2)c(=O)[nH]c1=O", "activity change, negative = toxicity": "1.96% (inactive)"}, {"smiles": "CCOc1ccc(N(CC(=O)Nc2cccc(C)c2)S(C)(=O)=O)cc1", "activity change, negative = toxicity": "0.008% (inactive)"}, {"smiles": "CCN(CC)S(=O)(=O)c1ccc(NC(=O)COC(=O)CNC(=O)C2CCCCC2)cc1", "activity change, negative = toxicity": "-11.8% (inactive)"}, {"smiles": "CCCc1cc(=O)oc2c(C)c(OCC(=O)N3C[C@H]4C[C@@H](C3)c3cccc(=O)n3C4)ccc12", "activity change, negative = toxicity": "-1.16% (inactive)"}, {"smiles": "Cc1c(C)c2c(OCC(=O)N3CCC(O)CC3)cc3c(c2oc1=O)CCC(C)(C)O3", "activity change, negative = toxicity": "-2.19% (inactive)"}, {"smiles": "C[C@@H]1CN([C@H](C)CO)C(=O)c2cc(NC(=O)Nc3ccc(C(F)(F)F)cc3)ccc2O[C@@H]1CN(C)Cc1ccccc1", "activity change, negative = toxicity": "-1.61% (inactive)"}, {"smiles": "COc1ccccc1N1CCN(C(=O)c2cc(S(=O)(=O)N3CCCCC3)ccc2C)CC1", "activity change, negative = toxicity": "2.93% (inactive)"}, {"smiles": "O=C(Nc1ccn(CC(=O)N2CCN(c3ccccn3)CC2)c(=O)n1)OCc1ccccc1", "activity change, negative = toxicity": "0.414% (inactive)"}, {"smiles": "CC(C)(C)OC(=O)C(Cc1ccc(OC(C)(C)C)cc1)NC(=O)CNC(=O)OCc1ccccc1", "note": "(centres undefined)", "activity change, negative = toxicity": "7.26% (inactive)"}, {"smiles": "Cc1cccc(NC(=O)c2cccc(S(=O)(=O)N(C)C3CCCCC3)c2)n1", "activity change, negative = toxicity": "-9.89% (inactive)"}, {"smiles": "CCCC/C=C/c1cccc2nncn12", "activity change, negative = toxicity": "-16.7% (inactive)"}, {"smiles": "COc1cccc(-c2nc3nc(C)cc(C)n3c2NC2CCCC2)c1", "activity change, negative = toxicity": "-12.2% (inactive)"}, {"smiles": "CCC(=O)Nc1cc(C(=O)OCc2ccc(C(=O)Oc3ccccc3)cc2)ccc1C", "activity change, negative = toxicity": "-7.35% (inactive)"}, {"smiles": "O=C([C@@H]1[C@@H](CO)[C@@H]2Cn3c(cccc3=O)[C@H]1N2C(=O)CC1CC1)N1CCCCC1", "activity change, negative = toxicity": "-1.82% (inactive)"}, {"smiles": "CCCCNC(=O)c1onc(CS(=O)(=O)c2ccccn2)c1C(=O)NCCCC", "activity change, negative = toxicity": "3.17% (inactive)"}, {"smiles": "COc1ccc([C@H]2/C=C\\CN(C(=O)c3ccc(C)cc3)[C@@H](C)C(=O)N2Cc2ccc(F)cc2)cc1", "activity change, negative = toxicity": "-21% (inactive)"}, {"smiles": "O=C(N[C@H](Cc1ccccc1)C(=O)NC1CCCCC1)[C@H]1O[C@@H](n2ccc(=O)[nH]c2=O)[C@H](O)[C@@H]1O", "activity change, negative = toxicity": "-7.41% (inactive)"}, {"smiles": "COC(=O)c1ccc2nc(-c3ccc(C#N)cc3)c(Cc3cccc(F)c3)n2c1", "activity change, negative = toxicity": "-7.15% (inactive)"}, {"smiles": "COC(=O)c1ccc2nc(C3CCCCC3)c(Cc3ccccc3OC)n2c1", "activity change, negative = toxicity": "4.3% (inactive)"}, {"smiles": "CCN1CCN(CCc2nc3cc(NC(=O)COc4ccc(Cl)cc4)ccc3n2C)CC1", "activity change, negative = toxicity": "7.94% (inactive)"}, {"smiles": "CCN1C(=NCCc2c[nH]c3ccccc23)N[C@@H](c2ccccc2)[C@H](C(=O)OC)[C@H]1C", "activity change, negative = toxicity": "2.11% (inactive)"}, {"smiles": "NCc1csc(NC(=O)Nc2cccc(Cl)c2)n1", "activity change, negative = toxicity": "-0.314% (inactive)"}, {"smiles": "COC(=O)[C@]12CCCCC=C1N(Cc1cccc3ccccc13)C(=O)[C@H](CC(=O)N1CCOCC1)C2", "activity change, negative = toxicity": "-24.4% (inactive)"}, {"smiles": "COC(=O)[C@]12CCCCC=C1N(Cc1cccc3ccccc13)C(=O)[C@H](CC(=O)NCCC(C)C)C2", "activity change, negative = toxicity": "-3.09% (inactive)"}, {"smiles": "COc1ccc(S(=O)(=O)Nc2ccc3c(c2)C(=O)N([C@@H](C)CO)C[C@H](C)[C@H](CN(C)C(=O)Nc2ccc(C(F)(F)F)cc2)OCCCC[C@H](C)O3)cc1", "activity change, negative = toxicity": "-3.77% (inactive)"}, {"smiles": "CC(NC(=O)CN1CCCC1)c1ccccc1", "note": "(centres undefined)", "activity change, negative = toxicity": "-14.4% (inactive)"}, {"smiles": "Cc1cc(C)c2[nH]c(C(=O)Nc3ccc4c(c3)OCO4)cc2c1", "activity change, negative = toxicity": "12.9% (inactive)"}, {"smiles": "Cc1cccc(OCCn2c(=O)n(C)c3ccccc32)c1", "activity change, negative = toxicity": "0.128% (inactive)"}, {"smiles": "Cc1oc2cc3oc(=O)c(CCC(=O)NCCCn4ccnc4)c(C)c3cc2c1C", "activity change, negative = toxicity": "-2.65% (inactive)"}, {"smiles": "Cc1c(C)c2cc(Cl)c(OCC(=O)NCCCN3CCCC3=O)cc2oc1=O", "activity change, negative = toxicity": "-17.8% (inactive)"}, {"smiles": "COc1ccc(CN(CCC(c2ccccc2)C2CCOC(C)(C)C2)C(C)=O)cc1", "note": "(centres undefined)", "activity change, negative = toxicity": "-28.6% (inactive)"}, {"smiles": "Cc1ccc(C2(C)NC(=O)N(CC(=O)Nc3ccccc3C(=O)NC3CCCC3)C2=O)cc1", "note": "(centres undefined)", "activity change, negative = toxicity": "16.5% (inactive)"}, {"smiles": "Cc1cccc(C(=O)NC2CCN(CC(=O)Nc3cccc(Cl)c3)CC2)c1", "activity change, negative = toxicity": "-13.7% (inactive)"}, {"smiles": "O=S1(=O)CCOCCCN1Cc1ccccc1Br", "activity change, negative = toxicity": "-11.1% (inactive)"}, {"smiles": "CN1C(=O)c2cc(NC(=O)Cc3cccs3)ccc2OC[C@@H]2O[C@H](CC(=O)NCC3CCCCC3)CC[C@H]21", "activity change, negative = toxicity": "-0.804% (inactive)"}, {"smiles": "CC(=O)N1CC2(C1)[C@H](c1ccc(-c3ccc(C#N)cc3)cc1)[C@@H](CO)N2C(=O)C1CC1", "activity change, negative = toxicity": "-8.45% [at 21 µM] (inactive)"}, {"smiles": "CCCCN1C(Nc2ccccc2)=NC[C@@H]1Cc1ccccc1", "activity change, negative = toxicity": "-27.3% (inactive)"}, {"smiles": "O=C(Nc1ccccc1)c1ccccc1CSc1ccccc1", "activity change, negative = toxicity": "-1.49% (inactive)"}, {"smiles": "O=S(=O)(c1cccc(C(F)(F)F)c1)N1CCN(CC(O)COCc2ccccc2)CC1", "note": "(centres undefined)", "activity change, negative = toxicity": "-21.4% (inactive)"}, {"smiles": "O=C(Cc1cccc(C(F)(F)F)c1)Nc1ccc(S(=O)(=O)N2CCCC2)cc1", "activity change, negative = toxicity": "-7.86% (inactive)"}, {"smiles": "CC1(C#N)c2ccccc2C(Br)=CN1C(=O)c1ccccc1", "note": "(centres undefined)", "activity change, negative = toxicity": "-10.1% (inactive)"}, {"smiles": "COc1ccc(NC(=O)C2CCC(CNS(=O)(=O)c3cccs3)CC2)cc1OC", "note": "(centres undefined)", "activity change, negative = toxicity": "9.24% (inactive)"}, {"smiles": "O=C1Nc2ccccc2SC1c1ccccc1", "note": "(centres undefined)", "activity change, negative = toxicity": "-3.58% (inactive)"}, {"smiles": "COc1ccc(-c2nc3ccc(C)cn3c2Cc2cccc(F)c2)cc1OC", "activity change, negative = toxicity": "-12.7% (inactive)"}, {"smiles": "CC(=O)Nc1cccc(C(=O)OCC(=O)Nc2ccc(Cl)cn2)c1", "activity change, negative = toxicity": "-16.6% (inactive)"}, {"smiles": "CC(=O)Nc1cccc(/C(C)=N/NC(=O)c2cccc(S(=O)(=O)N3CCCC3)c2)c1", "activity change, negative = toxicity": "-0.142% (inactive)"}, {"smiles": "O=C(C1CCOCC1)N1[C@H](CO)[C@@H](c2ccccc2)C12CN(Cc1cccnc1)C2", "activity change, negative = toxicity": "-1.45% [at 21 µM] (inactive)"}, {"smiles": "COC(=O)Cc1ccc(OC2(C)CCN(Cc3csc4ccccc34)C2)cc1", "note": "(centres undefined)", "activity change, negative = toxicity": "-3.5% (inactive)"}, {"smiles": "COc1ccc(Cc2nnc(NC(=O)c3ccccc3Cl)s2)cc1OC", "activity change, negative = toxicity": "7.56% (inactive)"}, {"smiles": "COC(=O)CCc1cccc(CCC(=O)OC)c1", "activity change, negative = toxicity": "13% (inactive)"}, {"smiles": "C[C@@H](NC(=O)C[C@@H]1CC[C@H]2[C@@H](COC[C@H](O)CN2C(=O)Nc2ccccc2)O1)c1ccccc1", "activity change, negative = toxicity": "-8.89% (inactive)"}, {"smiles": "Cc1ccc(S(=O)(=O)NC(=O)C2(C)CCN2C(=O)c2ccc(C(F)(F)F)nc2C)cc1", "note": "(centres undefined)", "activity change, negative = toxicity": "1.35% (inactive)"}, {"smiles": "O=S(=O)(c1cnc(Cl)c(Cl)c1)N1CCc2ccccc21", "activity change, negative = toxicity": "-3.26% (inactive)"}, {"smiles": "Cc1ccc(-c2csc(NC(=O)c3ccc(S(=O)(=O)N4CCc5ccccc54)cc3)n2)cc1", "activity change, negative = toxicity": "-32.4% (inactive)"}, {"smiles": "COCCNC(=O)C[C@@H]1C[C@H]2c3cc(NC(=O)Nc4ccc(OC)cc4)ccc3O[C@H]2[C@@H](CO)O1", "activity change, negative = toxicity": "12.2% (inactive)"}, {"smiles": "COc1ccc(CC(=O)OCC(=O)NCCNC(=O)COC(=O)Cc2ccc(OC)cc2)cc1", "activity change, negative = toxicity": "-7.45% (inactive)"}]}]}
